The values that follow come from PubChem BioAssay (NCI).

Test systems include RPMI-8226 leukemia; OVCAR-8 ovarian; OVCAR-5 ovarian; OVCAR-4 ovarian; SK-OV-3 ovarian; IGROV1 ovarian; OVCAR-3 ovarian; HS 578T breast; NCI/ADR-RES ovarian; T-47D breast.
Common to all, as to experiment: NCI-60 one-dose screen, 48 h (100 = growth as untreated, 0 = no growth, -100 = all killed)
Details in all cases: 10 µM unless noted

The structures appear in SMILES notation. This is part of a sample that, as a whole, favours compounds with a hit. Of some 83,000 tested, about 20% had one in any assay.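 Method: cells in 96-well plates; compound added at one concentration; 48 h incubation; percent growth measured; values under 10 scored active.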 A number with no mark means an inactive call. The source made the active and inactive calls.

Take `CCN1CCC[C@H]1c1cc(O)c2c(c1OC)C[C@H]1C[C@H]3[C@H](N)C(=O)C(C(N)=O)=C(O)[C@@]3(O)C(=O)C1=C2O`: the growth is -18.8% (active) in the assay with RPMI-8226 leukemia; -0.399% (active) in the assay with OVCAR-8 ovarian; 4.81% (active) with OVCAR-5 ovarian; -0.794% (active) with OVCAR-4 ovarian; -1.89% (active) with SK-OV-3 ovarian; -5.97% (active) in the assay with IGROV1 ovarian. The growth was 2.36% (active) in the assay with OVCAR-3 ovarian, -3.05% (active) in the assay with HS 578T breast, 9.29% (active) with NCI/ADR-RES ovarian and -8.2% (active) with T-47D breast.
With `CC(C)C1=C[C@@]23CC[C@H]4[C@](C)(COCCC#N)CCC[C@]4(C)[C@H]2C[C@@H]1[C@@H]1[C@H]3[C@@H](OCCC#N)CC[C@@H]1OCCC#N`, the growth was 18.7% in the assay on RPMI-8226 leukemia; 34.4% with OVCAR-8 ovarian; 65.9% in the assay on OVCAR-5 ovarian; 27.1% with OVCAR-4 ovarian; 64.3% in the assay with SK-OV-3 ovarian; 23.5% in the assay with IGROV1 ovarian. Also, the growth was 37.1% in the assay with OVCAR-3 ovarian, 64.5% in the assay on HS 578T breast, 27.8% in the assay with NCI/ADR-RES ovarian and 10.5% in the assay on T-47D breast.
Regarding `Cc1cc(C)c(NC(=O)c2sc3nc4c(cc3c2N)CCCCCC4)c(C)c1`, the growth was 66.3% in the assay with RPMI-8226 leukemia; 73.9% with OVCAR-8 ovarian; 95.3% in the assay with OVCAR-5 ovarian; 73.7% in the assay with OVCAR-4 ovarian; 44.6% in the assay with SK-OV-3 ovarian; 61.2% in the assay on IGROV1 ovarian. Further, the growth in the assay with OVCAR-3 ovarian is 15.8%; in the assay with HS 578T breast, 47.6%; with NCI/ADR-RES ovarian, 48.1%; with T-47D breast, 44.5%.
For the compound `CC(=O)Nc1c(C(=O)Nc2ccccc2)sc2nc3c(cc12)C(OC(C)=O)CCC3` (stereo not given), the growth with RPMI-8226 leukemia was 107%; in the assay with OVCAR-8 ovarian, 105%; in the assay with OVCAR-5 ovarian, 108%; in the assay on OVCAR-4 ovarian, 108%; in the assay with SK-OV-3 ovarian, 46.6%; in the assay with IGROV1 ovarian, 109%. The growth in the assay with OVCAR-3 ovarian was 104%; in the assay with HS 578T breast, 102%; with NCI/ADR-RES ovarian, 88.4%; in the assay with T-47D breast, 93.5%.
`NC[C@@H]1CCN(c2cc3c(cc2F)c(=O)n(N)c(=O)n3Cc2ccc(-c3ccccc3)cc2)C1`: the growth in the assay on RPMI-8226 leukemia is 65.2%; in the assay on OVCAR-8 ovarian, 96.3%; in the assay on OVCAR-5 ovarian, 111%; in the assay on OVCAR-4 ovarian, 97.4%; with SK-OV-3 ovarian, 84.6%; with IGROV1 ovarian it was 91.9%. Besides, the growth is 96.4% with OVCAR-3 ovarian, 82.9% with HS 578T breast, 95.5% with NCI/ADR-RES ovarian and 89% with T-47D breast.
For `CC[C@H](Nc1ncnc2nc[nH]c12)c1nc2cccc(CC(=O)c3ccc(C(=O)NO)cc3)c2c(=O)n1-c1ccccc1`, the growth is 45.1% in the assay with RPMI-8226 leukemia; 81.3% in the assay on OVCAR-8 ovarian; 97.9% in the assay with OVCAR-5 ovarian; 78.3% in the assay on OVCAR-4 ovarian; 98.8% in the assay with SK-OV-3 ovarian; 89.1% in the assay with IGROV1 ovarian. Also, the growth is 76.9% with OVCAR-3 ovarian, 72% in the assay on HS 578T breast, 94% in the assay on NCI/ADR-RES ovarian and 50.7% with T-47D breast.
As for `Nn1c(SCC(=O)Nc2ccc(Cl)cc2)nnc1-c1cc(F)c(Cl)cc1Cl`, the growth in the assay with RPMI-8226 leukemia was 76.8%; in the assay with OVCAR-8 ovarian, 89.9%; in the assay on OVCAR-5 ovarian, 66.5%; with OVCAR-4 ovarian, 85.9%; in the assay with SK-OV-3 ovarian, 89.9%; in the assay with IGROV1 ovarian it was 89.9%. The growth with OVCAR-3 ovarian is 84.2%; in the assay on HS 578T breast, 99.7%; with NCI/ADR-RES ovarian, 93.5%; with T-47D breast, 67.3%.
Regarding `COc1ccccc1C(=O)/C=C/c1cc2cccc(OC)c2[nH]c1=O`, the growth in the assay on RPMI-8226 leukemia is -14.5% (active); in the assay with OVCAR-8 ovarian, -5.37% (active); in the assay on OVCAR-5 ovarian, 13.1%; with OVCAR-4 ovarian, 15.4%; in the assay on SK-OV-3 ovarian, 16.3%; in the assay with IGROV1 ovarian it was 2.88% (active). For the same compound, the growth was -9.01% (active) with OVCAR-3 ovarian, 39.3% in the assay on HS 578T breast, 3.01% (active) with NCI/ADR-RES ovarian and 11.3% in the assay with T-47D breast.
Take `N#C/C(=C/c1ccc(O)c([N+](=O)[O-])c1)c1nc(-c2ccc([N+](=O)[O-])cc2)cs1`: the growth in the assay on RPMI-8226 leukemia was 9.81% (active); with OVCAR-8 ovarian, 48.4%; in the assay on OVCAR-5 ovarian, 108%; in the assay on OVCAR-4 ovarian, 34.1%; in the assay with SK-OV-3 ovarian, 38.9%; with IGROV1 ovarian, 55.9%. The growth was 23.5% in the assay with OVCAR-3 ovarian, 44.2% in the assay on HS 578T breast, 33.4% in the assay on NCI/ADR-RES ovarian and 11.2% in the assay on T-47D breast.
In the case of `CCCCc1n(Cc2ccc3ccccc3n2)cc[n+]1Cc1ccc2ccccc2c1`, the growth was -7.1% (active) in the assay with RPMI-8226 leukemia; 2.38% (active) in the assay with OVCAR-8 ovarian; 24% with OVCAR-5 ovarian; 28.6% in the assay with OVCAR-4 ovarian; -14% (active) with SK-OV-3 ovarian; -14.7% (active) in the assay on IGROV1 ovarian. Besides, the growth is 5.59% (active) with OVCAR-3 ovarian, 16.6% in the assay on HS 578T breast, 101% with NCI/ADR-RES ovarian and -0.345% (active) with T-47D breast.
Consider `COC(=O)CCc1n(Cc2ccc3ccccc3c2)c2ccccc2[n+]1Cc1ccc2ccccc2c1`, for which the growth in the assay with RPMI-8226 leukemia was -21.3% (active); with OVCAR-8 ovarian, 6.77% (active); in the assay with OVCAR-5 ovarian, 18%; in the assay on OVCAR-4 ovarian, 7.13% (active); in the assay on SK-OV-3 ovarian it was 10.8%; with IGROV1 ovarian, -26.4% (active). Moreover, the growth in the assay with OVCAR-3 ovarian is -14.2% (active); in the assay on HS 578T breast it was 25%; in the assay on NCI/ADR-RES ovarian, 100%; with T-47D breast it was -0.425% (active).
